Bioassay records from PubChem BioAssay.
TIM10 inh = growth inhibitors of TIM10 yeast strain; S. cerevisiae TIM10 strain growth, BacTiter-Glo luminescence, 24 h; inhibition, % at 10 µM; hit rate 1.4% among 330,000; AID 463195;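 active means inhibition of 40% or more at the single tested concentration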;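 further: wild-type TIM10 isogenic control strain grown at permissive 25 °C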
tim23-1 inh = tim23-1 yeast growth inhibition. S. cerevisiae tim23-1 growth, BacTiter-Glo luminescence, 24 h. inhibition, % at 20 µM. hit rate 1.3% among 330,000. AID 463212;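 active means growth inhibition of the mutant yeast at or above 50%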;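 further: temperature-sensitive mutant grown at 25 °C; plate controls were DMSO-treated mutant yeast for no effect and medium wells lacking yeast for full effect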
tim10-1 inh = tim10-1 yeast growth inhibition; S. cerevisiae tim10-1 ts strain growth, BacTiter-Glo, 24 h; hit rate 2.2% among 330,000; inhibition, % at 20 µM;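 active means inhibition of at least 40%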;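 further: mutant grown at 25 °C; 0% = DMSO wells with yeast and 100% = wells holding no yeast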
NLRP3 yeast inh = blocks the NALP3 inflammasome reconstituted in yeast. inhibition, % at 10 µM. hit rate 0.39% among 330,000. Yeast reconstituted NLRP3/ASC/caspase-1, beta-gal luminescence, 24 h;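 active means inhibition of 50% or more; inactive means inhibition below 50%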;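 further: plate controls were induced DMSO wells for no effect and uninduced yeast grown without galactose for full effect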
NALP1 inh = inhibitors of NALP1 inflammasome in yeast | S. cerevisiae NALP1/ASC/caspase-1 growth, X-gal OD620, 72 h | inhibition, % at 10 µM | hit rate 0.61% among 280,000 | AID 2071; in the data active means inhibition mostly above about 24%, no sharp cut-off; inactive means mostly below about 32%
tim10-1 confirm = tim10-1 yeast growth inhibition, confirmed; AID 463213; S. cerevisiae tim10-1 ts strain growth, BacTiter-Glo, 24 h; hit rate 56% among 7,400; inhibition, % at 20 µM; shares compounds with tim10-1 inh;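 active means inhibition of yeast growth at or above a set limit in either of two repeat tests at 20 µM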;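 further: tim10-1 mutant grown at permissive 25 °C to find synthetic lethal compounds; 0% = DMSO yeast wells and 100% = medium wells without yeast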
TIM10 conf = confirmation of TIM10 yeast growth inhibitors; AID 463215; inhibition, % at 10 µM; shares compounds with TIM10 inh; S. cerevisiae tim10 strain growth, BacTiter-Glo luminescence, 24 h; hit rate 63% among 4,600;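 active means inhibition of yeast growth at or above a set limit in either of two replicates at 10 µM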;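 further: this counterscreen used the strain with wild-type TIM10; 0% = yeast with DMSO and 100% = medium wells lacking yeast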
The depositor's hits bear a star; · = not tested or not shown. Rows were chosen to be rich in hits. Some 4.1% of all compounds tested hit in one or more screens of this group.

SMILES | TIM10 inh | tim23-1 inh | tim10-1 inh | NLRP3 yeast inh | NALP1 inh | tim10-1 confirm | TIM10 conf
COc1ccc(NC(=O)c2ccc(S(=O)(=O)N3CC(C)CC(C)C3)cc2)cc1S(N)(=O)=O (stereo unspecified) | 0 | 13 | 12 | 5 | · | · | ·
CCc1cc2c(=O)nc3n(c2s1)Cc1ccccc1/C3=C(/O)c1cccc([N+](=O)[O-])c1 | 28 | 42 | 30 | 42 | -9 | · | ·
COc1ccc(S(=O)(=O)N2CCC(C(=O)Nc3ccc(F)cc3)CC2)c2cccnc12 | -2 | 10 | 8 | 5 | 13 | · | ·
CCN(C(=O)CSc1nc(C)c(C)c(C)n1)C1CCS(=O)(=O)C1 (stereo unspecified) | 0 | 16 | 10 | 19 | · | · | ·
CC(C)CCNC(=O)C(=O)NCC1OCCCN1S(=O)(=O)c1cccs1 (stereo unspecified) | 8 | 17 | 18 | 3 | 3 | · | ·
Cc1nc(Nc2ccccc2)sc1-c1ccccc1 | 63* | 49 | 54* | 18 | 38 | 54* | -32
Cc1cc(C)c2c(=O)n(CC(=O)N3CCC(N4CCCCC4)CC3)sc2n1 | -4 | 14 | 12 | 3 | 3 | · | ·
CC(=O)/C(N=Nc1cccc(C(F)(F)F)c1)=C(\C)O | -10 | 9 | 9 | -10 | 29 | · | ·
Cc1cc2c3c(c1)C(C)CC(C)(C)N3C(=O)C2=C(C#N)C#N (stereo unspecified) | 59* | -44 | 57* | 14 | · | 46* | 49*
O=C(CCc1ccc(Oc2cc([N+](=O)[O-])cc([N+](=O)[O-])c2)cc1)N1CCCCC1 | 54* | 11 | 57* | 8 | 34 | 35* | 48*
CC(C)c1ccc(S(=O)(=O)c2ccc(NN)cc2)cc1 | 42* | 46 | 44* | 12 | -24 | 34* | 31*
COc1cc2c(cc1OC)C(c1ccc(-c3cc(Cl)ccc3Cl)o1)=NCC2 | 45* | -2 | 46* | 8 | 8 | 43* | 46*
CC(CCn1cccn1)NC(=O)CCc1nnc(C2CCCCC2)o1 (stereo unspecified) | -15 | 0 | -14 | -4 | 2 | · | ·
Cc1cccc(NC(=O)COc2ccccc2C(=O)NC(C)c2ccccc2)c1 (stereo unspecified) | 12 | 32 | 32 | 10 | 12 | · | ·
Cc1ccccc1-n1sc2cc(F)ccc2c1=O | 49* | 41 | 40* | 24 | 20 | 38* | 70*
O=C1C(=C2SCCCS2)CC/C1=C\c1ccc(F)cc1 | 42* | 18 | -28 | 25 | 1 | · | 41*
CCOc1ccccc1NC(=O)CSc1nncc2ccccc12 | 6 | 23 | 32 | 14 | 34 | · | ·
CC(=O)c1ccccc1NC(=O)c1ccc(N2CCCC2=O)cc1 | 3 | 14 | 26 | 17 | · | · | ·
c1ccc(-c2nc(-c3ccccn3)no2)cc1 | 3 | 19 | -3 | 12 | -66 | · | ·
COc1cc2c(cc1OC)C(c1cc(Br)ccc1F)N(C(=O)CCl)CC2 (stereo unspecified) | 45* | 46 | 42* | -10 | 7 | 40* | 43*
S=C(NCc1ccco1)Nc1cc(Cl)c(Cl)cc1Cl | 42* | 43 | 44* | 27 | 29 | 28 | -21
c1ccc(Cn2nnc3c(N4CCCCCC4)ncnc32)cc1 | -8 | 22 | 19 | 12 | 35 | · | ·
Cc1nn(Cc2ccc(Cl)cc2)c(C)c1NC(=O)c1ccc([N+](=O)[O-])cc1 | 16 | 40 | 53* | 11 | 23 | 41* | ·
Cc1ccc(CNC(=O)/C(C#N)=C\c2ccc(N(C)C)cc2)cc1 | 45* | 20 | 45* | 9 | 0 | 29 | 17
N#C/C(C(=O)Nc1ccc(Cl)cc1)=C(/S)Nc1ccccc1 | 45* | 17 | 69* | 20 | 19 | 60* | 56*
SMILES | TIM10 inh | tim23-1 inh | tim10-1 inh | NLRP3 yeast inh | NALP1 inh | tim10-1 confirm | TIM10 conf
CCc1ccc(S(=O)(=O)/N=C2\C=C(Nc3ccc(O)cc3)C(=O)c3ccccc32)cc1 | 61* | 43 | 64* | 44 | 18 | 70* | 93*
COc1ccc(C(C)(C)C)cc1NC(=O)COC(=O)C1=NNC(=O)CC1 | 9 | 15 | 0 | -11 | · | · | ·
N/C(=N\OC(=O)c1cccnc1)c1ccc(Cl)cc1Cl | 41* | 41 | 44* | 27 | 14 | 41* | 21
Cc1ccc(NC(=O)COC(=O)c2ccc(CN3CCCC3=O)cc2)cc1C | 2 | 18 | 13 | 22 | · | · | ·
C/C(=N/NC(=S)Nc1cccc(C)c1)c1cccc([N+](=O)[O-])c1 | 49* | 36 | 52* | 19 | 13 | 43* | 41*
C/C=C/C(=O)N(CC)c1ccccc1C | -5 | -4 | 7 | 10 | 3 | · | ·
Cc1ccccc1C(=O)NC(=S)Nc1ccccc1C(=O)O | 7 | 18 | 30 | 10 | -35 | · | ·
CC(NC(=O)CNC(=S)N(Cc1cccs1)C1CCCC1)c1ccccc1 (stereo unspecified) | -3 | 28 | 36 | 3 | 12 | · | ·
Cc1cc(C(=O)Nc2ccc(S(=O)(=O)N3CCCC3)cc2)cs1 | 56* | 44 | 44* | 14 | 13 | 40* | 36*
COc1cc(C)c(Br)cc1S(=O)(=O)NCc1ccncc1 | -9 | 0 | 4 | 3 | 14 | · | ·
CCOC(=O)c1nn(-c2ccccc2C)c2nc(-c3ccc(Cl)cc3)c(C#N)c(=O)n12 | 11 | 25 | 31 | 14 | 9 | · | ·
COc1ccc(Cl)cc1C(=O)NNC(=O)COC(=O)CCN=C1NS(=O)(=O)c2ccccc21 | 1 | 9 | 1 | 45 | · | · | ·
CCOC(=O)C1CCN(C(=O)c2cc3cc4cc(OC)ccc4nc3o2)CC1 | 53* | -8 | 48* | 22 | 51 | 51* | -5
CN=C(Nc1ccc(Br)cc1)SC1CC(=O)N(c2ccc(OC)cc2)C1=O (stereo unspecified) | 45* | 18 | 41* | 6 | 0 | 22 | 27
CCc1ccc2c(c1)C1(NN=C(c3cccc4ccccc34)S1)C(=O)N2 (stereo unspecified) | 55* | 50 | 54* | 28 | 10 | 47* | 59*
Cc1ccnc(NC(=O)c2ccc([N+](=O)[O-])s2)c1 | 69* | 34 | 75* | 3 | 3 | 72* | 80*
FC(F)(F)c1cccc(NC(=S)Nc2cccc(NC(=S)Nc3cccc(C(F)(F)F)c3)n2)c1 | 48* | 44 | 53* | 28 | 7 | 33* | 32*
CC(=O)Nc1ccc(C(=O)NNC(=O)Cc2ccccc2)cc1 | -13 | 10 | -6 | 2 | 10 | · | ·
COc1ccc(C(=O)NC(=S)N(Cc2ccccc2)Cc2ccccc2)cc1 | 48* | 17 | 47* | 22 | 8 | 35* | 39*
CC1=CC(c2ccc(Cl)cc2)n2nc(NC(=O)CCC(=O)O)nc2N1 (stereo unspecified) | 13 | 7 | -12 | -1 | · | · | ·
O=C(Oc1cccc2ccccc12)c1ccco1 | 18 | 10 | 24 | 5 | 0 | · | ·
CCOC(=O)c1ccc(N2C(=O)CC(SCC(=O)Nc3ccc(S(N)(=O)=O)cc3)C2=O)cc1 (stereo unspecified) | 41* | 22 | 51* | 23 | 31 | 45* | 47*
CC(C)(C)OC(=O)N[C@@H](Cc1ccccc1)c1nnc(S(=O)(=O)Cc2ccccc2)o1 | 59* | 48 | 73* | 12 | -5 | 55* | 46*
CC1CCCC(C)N1C(=O)COC(=O)Cc1c[nH]c2ccccc12 (stereo unspecified) | 11 | 15 | 14 | 12 | · | · | ·
